From PubChem BioAssay
PD-1 reversal = activators reversing PD-1 mediated T-cell inhibition | AID 2316 | 29,000 tested, under 10 active | activation, % (concentration not given with the values) | primary human CD4 T cells, PD-L1 beads, CellTiter-Glo 96 h; call rule not given here;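 note: 0% = median vehicle wells and 100% = positive control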
STK33 kin inh = blocks human STK33 kinase activity; ADP-Glo luminescence, MBP substrate; inhibition, % at 12.5 µM; 27,000 compounds, 0.44% hits; AID 2322; in the data active = inhibition above about 20%
Target sequence (Q9BYT3 whole entry, looked up): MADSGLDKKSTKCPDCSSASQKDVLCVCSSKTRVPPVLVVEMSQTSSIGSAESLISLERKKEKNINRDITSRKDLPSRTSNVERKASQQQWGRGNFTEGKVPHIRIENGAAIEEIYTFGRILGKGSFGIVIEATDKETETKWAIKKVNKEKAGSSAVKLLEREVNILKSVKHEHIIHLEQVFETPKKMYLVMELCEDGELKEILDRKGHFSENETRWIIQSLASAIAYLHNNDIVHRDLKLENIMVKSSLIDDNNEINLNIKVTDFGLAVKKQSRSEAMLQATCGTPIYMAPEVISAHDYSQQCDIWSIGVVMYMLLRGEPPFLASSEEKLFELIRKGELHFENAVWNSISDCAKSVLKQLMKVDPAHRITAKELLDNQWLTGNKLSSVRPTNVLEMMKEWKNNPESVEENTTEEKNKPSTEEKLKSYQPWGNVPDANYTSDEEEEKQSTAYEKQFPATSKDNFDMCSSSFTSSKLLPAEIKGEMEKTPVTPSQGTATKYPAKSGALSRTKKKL
NOMO-1 viab = STK33 inhibitor candidate reducing NOMO-1 cell viability. NOMO-1 AML viability, CellTiter-Glo luminescence, 72 h. inhibition, % (no concentration beside the values). 37,000 compounds, 7.5% hits. AID 2330; in the data active = inhibition above about 80%
Active calls of the source: *; ? = inconclusive; · = no result shown. The sample as a whole holds a higher share of hits than the screen did.

SMILES	PD-1 reversal	STK33 kin inh	NOMO-1 viab
CN(CC(=O)Nc1ccccc1C#N)S(=O)(=O)c1cc(Cl)ccc1Cl	-1.1	14.6	7.5
Cc1cc(-c2ccc(Cl)cc2)nc(SCC(=O)Nc2ccccc2)n1	0.6	0.1	7.9
O=c1cc(-c2ccccc2)oc2cc(O)cc(O)c12	-2.1	33.1*	4.5
C[C@H]1CN([C@@H](C)CO)C(=O)c2cc(N(C)C)ccc2O[C@@H]1CN(C)Cc1ccc(Cl)c(Cl)c1	-0.4	3.7	45.9
Fc1ccc(N(Cc2nc3ccccc3[nH]2)Cc2nc3ccccc3[nH]2)cc1	·	1.3	99.7*
CC(=O)N(C)c1ccc(NC(=O)COc2ccc([N+](=O)[O-])cc2)cc1	-1.5	1.1	11.5
Cc1ccc(S(=O)(=O)Nc2ccc3c(c2)CC(=O)N([C@H](C)CO)C[C@H](C)[C@H](CN(C)Cc2ccc(Cl)c(Cl)c2)O3)cc1	·	4.7	99.8*
C[C@H](CO)N1C[C@H](C)[C@@H](CN(C)CC2CCCCC2)Oc2c(NC(=O)NC3CCCCC3)cccc2C1=O	·	·	54.4
C[C@@H]1CN([C@H](C)CO)C(=O)Cc2cc(NC(=O)Cc3cn(C)c4ccccc34)ccc2O[C@H]1CN(C)Cc1ccc(C(F)(F)F)cc1	-3.6	6.6	132.9*
O=C(CSc1nnc(-c2ccccc2O)n1-c1ccccc1)Nc1ccc(Oc2ccccc2)cc1	·	-1.2	0.6
CCOc1ccc(-n2c(SCC(=O)c3ccc(Br)cc3)nnc2-c2cccnc2)cc1	-3.3	0.9	20.7
COc1ccc(NC(=O)Nc2ccc3c(c2)C(=O)N([C@H](C)CO)C[C@H](C)[C@H](CN(C)Cc2ccc(Cl)c(Cl)c2)OCCCC[C@@H](C)O3)cc1	-3.7	3.7	97.8*
C[C@H]1CN([C@@H](C)CO)C(=O)Cc2cc(NC(=O)Nc3ccccc3)ccc2O[C@@H]1CN(C)Cc1ccc(C(F)(F)F)cc1	0.7	-0.4	54.2
COc1cccc(NC(=O)CN(c2cc(Cl)c(Cl)cc2Cl)S(C)(=O)=O)c1	0.5	-2.1	40.4
CC(C)NC(=O)N(C)C[C@@H]1Oc2c(NC(=O)Nc3ccc(C(F)(F)F)cc3)cccc2C(=O)N([C@H](C)CO)C[C@@H]1C	-4.8	·	116.5*
COc1ccc(S(=O)(=O)N(C)CC(N)=O)cc1Cl	3.6	-3.4	0.1
COc1ccc(S(=O)(=O)Nc2ccc3c(c2)CC(=O)N([C@@H](C)CO)C[C@H](C)[C@H](CN(C)Cc2ccccc2)O3)cc1	5.4	0.8	45.9
C[C@H](CO)N1C[C@H](C)[C@@H](CN(C)CC2CCCCC2)Oc2c(NC(=O)Nc3ccccc3)cccc2C1=O	-3.2	·	?
C[C@@H]1CN([C@@H](C)CO)C(=O)c2cccc(N(C)C)c2O[C@@H]1CN(C)Cc1ccc(C(=O)Nc2ccccc2N)cc1	-1.8	·	127.7*
Cc1ccc(-c2nc(SC(CC(=O)O)c3ccccc3)n[nH]2)cc1 (stereo not given)	2.6	0.2	-9.3
COc1ccc(S(=O)(=O)N2CCC(C(=O)Nc3ccc(NC(C)=O)cc3)CC2)cc1OC	-0.5	-0.2	20.7
COC(=O)C[C@H]1C(C)(C)C(=O)[C@@H]2C[C@@]3(O)C4=CC(=O)O[C@@H](c5ccoc5)[C@]4(C)CCC3[C@@]1(C)C2=O (stereo not given in full)	·	0.7	104.2*
CCOC(=S)Nc1ccc(I)cc1	0.5	·	35.8
C[C@@H]1CN([C@@H](C)CO)C(=O)c2cccc(NC(=O)Nc3ccc(C(F)(F)F)cc3)c2O[C@@H]1CN(C)S(=O)(=O)c1ccc(Cl)cc1	-11.1	·	122.4*
CS(=O)(=O)N(CC(=O)Nc1ccc(C(F)(F)F)cc1)c1cccc(C(F)(F)F)c1	-4.6	-1.4	67.3
COc1ccc(C2CC(c3ccc(Br)cc3)=NN2C(=O)CCN2CCOCC2)cc1 (stereo not given)	-0.9	·	40.0
c1ccc(C(c2ccccc2)N2CCC2)cc1	0.6	·	18.6
CCOC(=O)C1=C(C)Nc2ncnn2C1c1ccccc1[N+](=O)[O-] (stereo not given)	-1.8	-0.8	-18.1
C[C@@H]1CN([C@@H](C)CO)C(=O)c2cccc(NC(=O)Nc3ccc(C(F)(F)F)cc3)c2O[C@H]1CN(C)Cc1ccc(C(F)(F)F)cc1	-6.1	·	116.1*
